NOD2 RIPK2 PPI – inhibitors of human NOD2-RIPK2 interaction; O43353; CHO BLA complementation NOD2-RIPK2, CCF4 ratio; inhibition, % at 4.98 µM; 0.38% of 360,000 active; AID 624267; in the data active = inhibition above about 21%;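 also: 0% = vehicle only and 100% = reference blocker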
Target sequence (O43353 whole entry, looked up): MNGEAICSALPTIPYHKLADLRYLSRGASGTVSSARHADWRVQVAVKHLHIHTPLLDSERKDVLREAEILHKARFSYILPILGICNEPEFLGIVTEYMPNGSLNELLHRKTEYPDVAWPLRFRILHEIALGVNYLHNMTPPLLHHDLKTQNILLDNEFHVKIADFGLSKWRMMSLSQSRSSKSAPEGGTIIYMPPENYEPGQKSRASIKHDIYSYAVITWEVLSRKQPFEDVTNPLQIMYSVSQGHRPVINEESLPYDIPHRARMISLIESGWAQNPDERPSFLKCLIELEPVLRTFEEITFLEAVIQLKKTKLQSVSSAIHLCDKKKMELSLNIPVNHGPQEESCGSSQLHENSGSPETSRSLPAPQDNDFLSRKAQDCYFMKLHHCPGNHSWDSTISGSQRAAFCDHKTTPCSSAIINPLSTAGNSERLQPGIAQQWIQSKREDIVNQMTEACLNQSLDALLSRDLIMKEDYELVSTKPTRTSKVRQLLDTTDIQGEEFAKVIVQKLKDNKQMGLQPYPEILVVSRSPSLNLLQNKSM
PRMT1 inh – blocks human protein arginine methyltransferase 1. Q99873. 1.3% of 370,000 active. recombinant PRMT1, activity-based probe fluorescence polarization. inhibition, % at 2.79 µM;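 active = inhibition above about 21% made by adding two undisclosed values, limit read from the data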
TLR9-MyD88 inh – TLR9-MyD88 interaction inhibition. Q9NR96+Q99836. CHO BLA complementation TLR9-MyD88, CCF4 FRET ratio. inhibition, % at 4.98 µM. 0.21% of 340,000 active. AID 504734;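 active = inhibition above the mean over all tested compounds plus 3 SD, cut at about 21% in these data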;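 also: 0% = DMSO only wells and 100% = clavulanate BLA inhibitor control wells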
rCAG binder-1 – molecules binding r(CAG) RNA repeats; AID 651821; r(CAG) RNA repeat, TO-PRO-1 dye displacement fluorescence; 1.3% of 370,000 active; inhibition, % at 3 µM;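 active = inhibition above the plate cutoff, the mean of all test compounds on that plate plus 3 SD, cut at about 35% in these data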;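 also: 0% = DMSO alone and 100% = 100 µM mitoxantrone as full dye displacement; higher means more dye released from RNA so lower well fluorescence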
TLR4-MyD88 BLA – inhibitors of human TLR4-MyD88 binding; O00206+Q99836; HeLa CL3-4 TLR4/MyD88 BLA complementation, FRET ratio; inhibition, % at 8.4 µM; 0.18% of 200,000 active; AID 861; in the data active = inhibition above about 25%;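 also: 0% = vehicle and 100% = reference inhibitor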
ABHD5 PLIN5 PPI – inhibitors of human ABHD5-perilipin-5 interaction | AID 602281 | inhibition, % at 4 µM | Split G. princeps luciferase complementation, luminescence, 4 h | 0.78% of 360,000 active | Q00G26+Q8WTS1;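 active = inhibition above the mean inhibition across every tested compound plus 3 SD, cut at about 22% in these data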;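 also: 0% = DMSO only wells and the 100% control is not disclosed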
rCAG binder conf – r(CAG) RNA repeat binding, confirmation; shares compounds with rCAG binder-1; TO-PRO-1 dye displacement fluorescence; 70% of 4,300 active; inhibition, % at 3 µM;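 active = inhibition above a per-plate cutoff, the mean inhibition of sample wells plus 3 SD, cut at about 35% in these data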;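 also: loss of TO-PRO-1 fluorescence as compound displaces dye from 1x1 AA loop RNA; 0% = DMSO only wells and 100% = 100 µM mitoxantrone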
dCAG dye counter – DNA CAG dye complex inhibition counter-screen; shares compounds with rCAG binder-1; d(CAG) DNA oligo TO-PRO-1 dye displacement, fluorescence; inhibition, % at 3 µM; 94% of 4,300 active; AID 652068;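 active = inhibition above its plate's cutoff, the mean test-well inhibition plus 3 SD, cut at about 4.8% in these data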;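 also: 0% = DNA dye mix with DMSO and 100% = 100 µM mitoxantrone; hits displace the dye from DNA and so lower well fluorescence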
DNA CAG DR – DNA CAG dye complex inhibition, dose response counter-screen; shares compounds with rCAG binder-1; DNA CAG/GTC duplex TO-PRO-1 dye displacement fluorescence; IC50, µM; 20% of 250 active; AID 686960; in the data active = IC50 below about 10 µM
dCAG DNA bind – counter-screen for rCAG binders: DNA CAG TO-PRO-1 complex inhibitors, late stage; shares compounds with rCAG binder-1; d(CAG) DNA duplex TO-PRO-1 dye displacement, fluorescence; IC50, µM; 80% of 30 active
rCAG binder-2 – molecules binding r(CAG) RNA repeats, late stage dose response. r(CAG) RNA TO-PRO-1 dye displacement, fluorescence. AID 720651. IC50, µM. 100% of 30 active. shares compounds with rCAG binder-1
Active calls of the source: *; i = inactive; . = no result shown. Hits are enriched below; roughly 3.3% of the tested compounds scored in any of these assays. Unless noted, no rule for the calls is given here.

SMILES	NOD2 RIPK2 PPI	PRMT1 inh	TLR9-MyD88 inh	rCAG binder-1	TLR4-MyD88 BLA	ABHD5 PLIN5 PPI	rCAG binder conf	dCAG dye counter	others
NC(=O)c1sc(-c2ccsc2)cc1NS(=O)(=O)c1ccc(C(F)(F)F)cc1	-1	5	.	56*	.	2	77*	30*	DNA CAG DR=7*;dCAG DNA bind=4.4*;rCAG binder-2=1.5*
Cc1ccc(C(=O)O)cc1-c1ccc(/C=C2\SC(=O)N(CC(=O)Nc3ccccc3)C2=O)o1	-4	9	0	42*	-5	-2	89*	66*
FC(F)(F)c1ccccc1Cc1c(-c2cccc(Cl)c2)nc2c3ccccc3ccn12	9	-1	.	5	.	-6	.	.
COc1ccccc1-c1cc(C(F)(F)F)nc(S(=O)(=O)CCCC(=O)NC(C)C)n1	-4	-2	-5	-2	-2	5	.	.
CCOC(=O)c1c(S(=O)(=O)NCC(=O)N2CCN(c3ccc(F)cc3)CC2)c(C)n(C)c1C	-7	0	3	-2	.	1	.	.
COC(=O)c1ccc(CNC(=O)Cn2cnc3c(SC)nc(N)nc32)cc1	0	-2	3	2	.	0	.	.
CCN(C[C@H]1N[C@@](CC)(C(=O)OC)[C@H]2C(=O)N(C)C(=O)[C@@H]12)C(=O)COC	6	-3	-1	0	.	0	.	.
O=C(OCc1ccccc1)[C@H](Cc1ccccc1)NC(=O)[C@@H]1CC=C[C@@H]2CCN(Cc3ccccc3)C(=O)[C@@H]21	.	-2	.	.	.	.	.	.
Cc1nn(-c2ccccc2)c2nc(-c3ccco3)cc(C(=O)O)c12	9	16	-2	54*	-8	3	71*	27*	DNA CAG DR=4.3*;dCAG DNA bind=6.1*;rCAG binder-2=2.5*
Cc1ccc(-n2c(SCC(=O)Nc3ccc(S(=O)(=O)Nc4nccs4)cc3)nnc2-c2cccs2)cc1	.	2	.	71*	.	.	67*	25*
Cc1ccccc1NC(=O)CN1C(=O)N/C(=C\c2ccccc2OCc2ccc(C(=O)O)cc2)C1=O	2	9	7	43*	.	2	29	7.8*
O=C(NC(=S)NNC(=O)c1cc2ccccc2cc1O)c1ccco1	-4	-11	1	67*	9	7	53*	17*
COc1ccc(/C=C(\CC(=O)O)c2nc3ccccc3s2)cc1O	-9	5	-11	15	5	4	.	.
O=C(CCN1C(=O)/C(=C/c2cccs2)SC1=S)Nc1ccc(C(=O)O)c(O)c1	-10	1	-9	93*	.	5	80*	50*
Cc1cccc(-n2nc(C)c3c(C(=O)O)cc(-c4cccs4)nc32)c1	-11	-3	4	81*	-3	-5	74*	34*	DNA CAG DR=6.3*;dCAG DNA bind=1.4*;rCAG binder-2=0.58*
Cc1ccc(S(=O)(=O)N2[C@@H](c3cccc(C)c3)C(C(=O)O)=C[C@H]2C(C)(C)C)cc1	-8	1	-14	28	.	1	.	.
CO[C@H]1/C=C/O[C@@]2(C)Oc3c(C)c(O)c4c(O)c(c(C=NN5CCN(C)CC5)c(O)c4c3C2=O)NC(=O)/C(C)=C\C=C\[C@H](C)[C@H](O)[C@@H](C)[C@@H](O)[C@@H](C)[C@H](OC(C)=O)[C@@H]1C	-3	2	-2	83*	.	-14	74*	44*
COc1ccccc1NC(=O)c1cc2ccc(O)cc2o/c1=N\O	-14	-2	7	46*	2	7	27	7.5*
C=CCC1(O)C(=O)Nc2ccccc21 (centres undefined)	-10	3	-2	-5	8	6	.	.
Cc1noc(NS(=O)(=O)c2ccc(NC(=O)COc3ccc(Cl)cc3Cl)cc2)c1C	-10	1	4	77*	0	-3	70*	22*	DNA CAG DR=i;dCAG DNA bind=3.6*;rCAG binder-2=1.3*
COCCCNc1nc2ccccc2nc1NS(=O)(=O)c1cc(Cl)ccc1Cl	-1	2	-12	50*	.	-1	48*	15*
